“And” between values parts separate entries of the source, which are not always exact repeats. Equal values may be shown once. Values without a mark were called inactive. Inconclusive results are not listed. Entries that show only a call come without a potency. The source made the active and inactive calls. Unless noted, calls come from the whole dose curve; as a rule, active = well fitted curve in the direction sought with a large enough effect; inconclusive = small, poorly fitted or top-dose-only effect, or another doubt; inactive = no such curve, though single readings can be large; an effect the other way counts as inactive or inconclusive.
Columns and labels:
[1] = biological target: Lysosomal acid glucosylceramidase (Homo sapiens) (UniProt P04062); experiment: Glucocerebrosidase-p2 (AID 348; in the data active = potency below about 10 µM; note: potency is the fitted concentration of half-maximal effect); details: purified GBA, blue fluorogenic substrate, 40 min
Method in brief: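 Normal human glucocerebrosidase (0.2 nM) with blue fluorogenic substrate (80 uM final) in citrate/phosphate pH 5.9 with 10mM sodium taurocholate, 0.01% tween-20; 40 min RT, NaOH/glycine stop; fluorescence Ex 365/Em 440; AC50 from a titration from 0.6 nM upwards.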

[2] = AP1 Signaling Pathway (AID 357; active = well fitted curve in either direction with a large enough effect, not every such curve was filed as active;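 note: ME-180 reporter cells stimulated with EGF at its EC50 level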); details: ME-180 (cervical carcinoma) AP-1-bla reporter, EGF-induced, beta-lactamase ratio, 5 h; series mostly up to 17.2 µM
Method in brief: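 Titration-series screen for positive or negative modulators of EC50 EGF-induced signaling in ME-180 cells carrying an AP-1-driven beta-lactamase reporter. After 5 hours at 37 degrees Celsius, CCF4 460nm/530nm emission ratio gave %Activity; AC50 values derived.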

[3] = biological target: Glucocorticoid receptor (Homo sapiens) (UniProt P04150); experiment: GR-EFC Redistribution (AID 451; calls by dose curve; note: potency is the fitted concentration of half-maximal effect); details: CHO-K1 GR-EFC translocation, beta-gal luminescence, 2 h
Method in brief: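 CHO-K1 cells stably expressing nuclear-localized β-gal enzyme acceptor and GR fused C-terminally to the enzyme donor fragment; ligand-driven nuclear translocation restores β-gal by complementation. Compounds titrated up to 46 uM final, 2 h at 37 °C; luminescence read.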

[4] = biological target: 3',5'-cyclic-AMP phosphodiesterase 4B (Homo sapiens) (UniProt Q07343); experiment: qHTS Assay for Inhibitors of PDE-IV (AID 607; active = well fitted activation curve with a large enough effect in the main read-out, with a control signal flat, not every such curve was filed as active); details: HEK293 ACTOne CNG channel cells, membrane potential fluorescence; series mostly up to 22.9 µM
Method in brief: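 HEK293 ACTOne cells with CNG channel (1000/well), endogenous PDE4; membrane potential dye, compounds up to 22.9 uM final. Fluorescence Ex 535/Em 590; RO 20-1724 (100 uM final) as reference.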

[5] = biological target: Cytochrome P450 3A4 (Homo sapiens) (UniProt P08684); experiment: qHTS Assay for Activators of Cytochrome P450 3A4 (AID 885); details: recombinant CYP3A4, Luciferin-PPXE luminescence, 60 min; series mostly up to 57.1 µM; note: nearly all actives have a fitted effect of over 65% in size
Method in brief: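 Human CYP3A4 dealkylates Luciferin-PPXE to luciferin, which luciferase detection converts to light. Substrate was at its KM (25uM), buffer 200mM KPO4, reaction 60 min at RT.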

[6] = Cell Viability - LYMP2-019 (AID 973); details: LYMP2-019 lymphoblastoid cell line viability; series mostly up to 92.2 µM;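 note: cells exposed to compound for 24 h at 37 °C; nearly all actives have a fitted effect of over 55% in size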
Method in brief: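 Cytotoxicity is scored as a concentration-dependent drop in cellular ATP after cells (2500/well) receive compound for 24 hr at 37 C. Tetraoctylammonium bromide serves as positive control.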

[7] = Cell Viability - LYMP2-006 (AID 978); details: LYMP2-006 lymphoblastoid cell viability, qHTS; series mostly up to 92.2 µM;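 note: cells exposed to compound for 24 hours; nearly all actives have a fitted effect of over 60% in size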
Method in brief: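 In this cytotoxicity screen, the human lymphoblastoid line grew in complete medium with test compounds for 24 hr at 37 C. Cellular ATP served as the viability signal.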

[8] = qHTS assay for environmental chemicals that activate the Aryl hydrocarbon Receptor (AhR) signaling pathway (AID 651777); details: 1A2-DRE human hepatoma cells, luciferase, 24 h; activation: active compounds read high; note: nearly all actives have a fitted effect of over 15% in size; note: potency is the fitted concentration of half-maximal effect
Method in brief: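 Luminescence read-out: One-Glo added for 30 min at RT after 24 hr compound treatment (37 C, 5% CO2) of human hepatoma cells expressing a DRE/CYP1A2 promoter–luciferase reporter; increased signal indicates AhR activation.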

[9] = biological target: Androgen receptor (Homo sapiens) (UniProt P10275); experiment: qHTS assay for small molecule agonists of androgen receptor signaling (AID 588515; active = well fitted curve in the direction sought with a large enough effect in the signal ratio, with a control signal flat; the % refers to the signal ratio); details: AR-UAS-bla HEK293, beta-lactamase ratio, agonist 16 h; active compounds read high
Method in brief: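 Stimulation of an AR-responsive β-lactamase reporter in GripTite HEK293 cells was measured after 16 h compound exposure at 37 °C, via CCF4 fluorescence after 2 h RT. EC50 from Hill fits, normalized to R1881 at 30 nM.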

[10] = biological target: Androgen receptor (Homo sapiens) (UniProt P10275); experiment: qHTS assay for small molecule antagonists of androgen receptor signaling (AID 588516; active = well fitted curve in the direction sought with a large enough effect in the signal ratio, with a control signal flat, not every such curve was filed as active; the % refers to the signal ratio); details: AR-UAS-bla HEK293, beta-lactamase ratio, antagonist mode, 16 h; series mostly up to 76.8 µM
Method in brief: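 Compounds tested in titration against 10 nM R1881 in AR-responsive bla reporter HEK 293 cells; CCF4 fluorescence (460/530 nm) after 16 h exposure gave IC50 and efficacy.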

[11] = MultiTox-Fluor Cytotoxicity Assay - LYMP1-003 - Dead Cells (AID 961); details: LYMP1-003 lymphoblastoid cells, dead-cell protease fluorescence; series mostly up to 92.2 µM; note: nearly all actives have a fitted effect of over 70% in size
Method in brief: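 LYMP1-003 human lymphoblastoid cells (2500/well) exposed to compound 16 h at 37 C in complete medium; dead-cell protease read with bis-AAF-R110 fluorescence (Ex/Em 485/520) after 60 min at room temperature. Normalized to DMSO and 15 uM tetraoctylammonium bromide; AC50 from Hill fit.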

[12] = qHTS assay to identify small molecules that stimulate interleukin-8 (IL-8) secretion (AID 651758; active = well fitted activation curve with a large enough effect in the signal ratio; the % refers to the signal ratio); details: HTRF ratio (665/615); series mostly up to 92.2 µM
Method in brief: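 Quantitative HTS in THP-1 monocytic cells at 2000 cells per well, with 16 hrs compound incubation at 37 C. IL-8 in the medium was then quantified by HTRF immunoassay, read after 1-3 hrs at room temperature.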

[13] = biological target: Cytochrome P450 1A2 (Homo sapiens) (UniProt P05177); experiment: p450-cyp1a2 (AID 410; calls by dose curve; note: potency is the fitted concentration of half-maximal effect); details: recombinant CYP1A2, luciferin-ME demethylation, luminescence; series mostly up to 25.6 µM
Method in brief: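 O-Demethylation of luciferin 6' methyl ether by human CYP1A2 is monitored as luciferase luminescence. Substrate sits at Km (100uM); enzyme is 20nM. Values are scaled to 57 uM furafylline as maximal inhibition.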

Sequence of Glucocorticoid receptor (Homo sapiens) (P04150 whole entry, looked up, the tested form may be a part): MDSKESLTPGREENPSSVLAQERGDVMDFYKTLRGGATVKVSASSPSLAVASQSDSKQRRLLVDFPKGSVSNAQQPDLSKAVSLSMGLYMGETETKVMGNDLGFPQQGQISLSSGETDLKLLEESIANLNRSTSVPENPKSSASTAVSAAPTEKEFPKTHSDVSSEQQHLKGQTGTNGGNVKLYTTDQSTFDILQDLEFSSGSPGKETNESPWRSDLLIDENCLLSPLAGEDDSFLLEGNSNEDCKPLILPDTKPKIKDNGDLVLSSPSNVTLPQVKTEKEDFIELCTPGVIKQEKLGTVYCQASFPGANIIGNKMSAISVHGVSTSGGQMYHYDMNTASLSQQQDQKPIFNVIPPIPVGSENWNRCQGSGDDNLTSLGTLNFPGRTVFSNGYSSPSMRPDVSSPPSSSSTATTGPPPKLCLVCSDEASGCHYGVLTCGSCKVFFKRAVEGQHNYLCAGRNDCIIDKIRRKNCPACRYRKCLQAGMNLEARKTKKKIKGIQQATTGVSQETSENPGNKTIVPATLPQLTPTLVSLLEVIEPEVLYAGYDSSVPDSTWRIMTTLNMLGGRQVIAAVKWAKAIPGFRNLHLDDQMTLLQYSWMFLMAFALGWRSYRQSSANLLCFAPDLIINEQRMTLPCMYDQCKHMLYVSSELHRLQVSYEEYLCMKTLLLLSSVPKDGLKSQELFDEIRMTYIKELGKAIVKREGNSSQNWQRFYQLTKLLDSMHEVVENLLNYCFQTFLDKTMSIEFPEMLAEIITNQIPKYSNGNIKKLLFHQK
Sequence of 3',5'-cyclic-AMP phosphodiesterase 4B (Homo sapiens) (Q07343 whole entry, looked up): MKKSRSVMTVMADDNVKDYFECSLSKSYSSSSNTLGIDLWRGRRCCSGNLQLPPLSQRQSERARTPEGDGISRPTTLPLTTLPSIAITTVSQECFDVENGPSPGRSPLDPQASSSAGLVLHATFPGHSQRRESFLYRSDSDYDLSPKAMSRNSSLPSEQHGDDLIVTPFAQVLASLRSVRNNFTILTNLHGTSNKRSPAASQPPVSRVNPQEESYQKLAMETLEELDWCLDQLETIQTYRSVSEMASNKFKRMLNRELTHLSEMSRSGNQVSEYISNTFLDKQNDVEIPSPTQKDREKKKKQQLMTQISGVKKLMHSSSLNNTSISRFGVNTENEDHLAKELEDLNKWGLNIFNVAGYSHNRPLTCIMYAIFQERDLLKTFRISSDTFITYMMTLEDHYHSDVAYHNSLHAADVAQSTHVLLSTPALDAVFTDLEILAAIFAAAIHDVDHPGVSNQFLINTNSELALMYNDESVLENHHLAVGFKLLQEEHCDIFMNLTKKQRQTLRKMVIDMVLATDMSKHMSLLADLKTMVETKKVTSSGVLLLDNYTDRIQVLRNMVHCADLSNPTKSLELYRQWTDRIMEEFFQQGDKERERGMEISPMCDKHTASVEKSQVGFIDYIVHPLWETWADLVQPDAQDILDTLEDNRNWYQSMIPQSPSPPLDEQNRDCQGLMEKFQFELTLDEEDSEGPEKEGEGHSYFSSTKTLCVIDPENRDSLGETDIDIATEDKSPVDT
Sequence of Cytochrome P450 1A2 (Homo sapiens) (P05177 whole entry, looked up): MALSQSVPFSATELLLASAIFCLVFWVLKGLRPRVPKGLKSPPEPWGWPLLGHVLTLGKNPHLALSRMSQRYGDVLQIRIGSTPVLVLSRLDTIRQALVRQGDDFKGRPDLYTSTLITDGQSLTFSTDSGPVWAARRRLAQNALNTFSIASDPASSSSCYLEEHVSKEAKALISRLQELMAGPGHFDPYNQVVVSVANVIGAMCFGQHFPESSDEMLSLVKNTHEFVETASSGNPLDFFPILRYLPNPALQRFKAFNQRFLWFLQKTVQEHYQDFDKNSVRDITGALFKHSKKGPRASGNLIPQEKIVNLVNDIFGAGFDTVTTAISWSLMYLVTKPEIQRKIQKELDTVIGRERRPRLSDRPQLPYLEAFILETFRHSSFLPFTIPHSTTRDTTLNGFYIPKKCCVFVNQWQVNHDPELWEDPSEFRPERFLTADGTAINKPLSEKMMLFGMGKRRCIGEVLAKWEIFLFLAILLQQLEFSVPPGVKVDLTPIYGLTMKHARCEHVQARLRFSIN
Sequence of Cytochrome P450 3A4 (Homo sapiens) (P08684 whole entry, looked up): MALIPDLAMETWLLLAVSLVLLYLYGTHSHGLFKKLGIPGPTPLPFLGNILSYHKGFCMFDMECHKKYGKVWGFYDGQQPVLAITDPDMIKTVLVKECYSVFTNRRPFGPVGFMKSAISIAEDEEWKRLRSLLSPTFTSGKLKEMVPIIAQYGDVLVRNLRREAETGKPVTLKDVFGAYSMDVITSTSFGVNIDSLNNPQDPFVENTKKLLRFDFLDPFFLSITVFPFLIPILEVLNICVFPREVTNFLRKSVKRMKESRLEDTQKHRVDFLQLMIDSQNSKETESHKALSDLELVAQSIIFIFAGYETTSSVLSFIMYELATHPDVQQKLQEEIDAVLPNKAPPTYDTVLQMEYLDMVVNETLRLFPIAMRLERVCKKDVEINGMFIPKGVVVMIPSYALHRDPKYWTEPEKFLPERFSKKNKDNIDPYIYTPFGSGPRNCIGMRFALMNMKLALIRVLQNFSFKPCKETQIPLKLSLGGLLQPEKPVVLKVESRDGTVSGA
Sequence of Lysosomal acid glucosylceramidase (Homo sapiens) (P04062 whole entry, looked up): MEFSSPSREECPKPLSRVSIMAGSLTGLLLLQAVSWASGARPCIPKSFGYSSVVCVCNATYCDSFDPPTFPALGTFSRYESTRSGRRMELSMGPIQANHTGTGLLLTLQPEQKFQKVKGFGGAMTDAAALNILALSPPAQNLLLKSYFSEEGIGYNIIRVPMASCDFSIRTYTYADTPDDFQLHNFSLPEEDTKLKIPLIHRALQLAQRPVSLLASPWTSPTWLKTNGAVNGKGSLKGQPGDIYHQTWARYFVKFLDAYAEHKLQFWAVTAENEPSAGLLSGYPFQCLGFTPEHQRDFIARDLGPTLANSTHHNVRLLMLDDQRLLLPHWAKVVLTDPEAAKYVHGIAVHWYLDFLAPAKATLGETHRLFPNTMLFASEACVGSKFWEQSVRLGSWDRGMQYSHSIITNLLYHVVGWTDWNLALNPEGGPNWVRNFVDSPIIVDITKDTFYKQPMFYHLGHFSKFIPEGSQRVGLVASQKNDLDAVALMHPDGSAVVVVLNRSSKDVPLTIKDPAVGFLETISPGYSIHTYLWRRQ
Sequence of Androgen receptor (Homo sapiens) (P10275 whole entry, looked up): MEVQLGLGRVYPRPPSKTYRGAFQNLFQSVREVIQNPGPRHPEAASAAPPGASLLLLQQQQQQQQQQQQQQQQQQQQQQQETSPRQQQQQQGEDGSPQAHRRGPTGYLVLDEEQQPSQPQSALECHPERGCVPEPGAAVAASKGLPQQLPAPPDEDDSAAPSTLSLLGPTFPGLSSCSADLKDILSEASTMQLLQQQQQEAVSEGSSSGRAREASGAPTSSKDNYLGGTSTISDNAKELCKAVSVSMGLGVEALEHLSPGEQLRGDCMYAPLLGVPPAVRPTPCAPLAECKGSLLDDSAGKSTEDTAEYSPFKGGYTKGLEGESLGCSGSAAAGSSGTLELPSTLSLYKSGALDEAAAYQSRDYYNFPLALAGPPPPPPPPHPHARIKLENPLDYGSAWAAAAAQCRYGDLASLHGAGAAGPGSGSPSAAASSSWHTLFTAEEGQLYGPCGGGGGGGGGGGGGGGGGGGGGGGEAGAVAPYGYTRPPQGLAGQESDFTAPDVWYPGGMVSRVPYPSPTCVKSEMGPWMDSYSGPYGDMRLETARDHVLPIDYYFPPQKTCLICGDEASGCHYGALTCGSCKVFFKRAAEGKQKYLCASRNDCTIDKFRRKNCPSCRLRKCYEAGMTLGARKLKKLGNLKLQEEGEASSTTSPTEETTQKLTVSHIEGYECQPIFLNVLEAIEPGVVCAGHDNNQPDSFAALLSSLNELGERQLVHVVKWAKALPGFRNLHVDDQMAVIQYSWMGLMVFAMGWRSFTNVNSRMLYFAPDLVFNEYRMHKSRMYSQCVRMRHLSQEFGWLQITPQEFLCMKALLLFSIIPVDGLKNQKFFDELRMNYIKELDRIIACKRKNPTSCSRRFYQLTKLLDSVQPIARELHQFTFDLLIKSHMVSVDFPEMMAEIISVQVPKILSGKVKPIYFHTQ

## CC(C)CN1CCCC2(CCN(C(=O)Oc3ccccc3)CC2)C1
[1]
  Potency: > 11.4 µM
[2]
  outcome: inactive
[3]
  Potency: > 46 µM
[4]
  Potency: inactive
[5]
  Potency: inactive

## OCC1CO1 (centres undefined)
[6]
  Potency: inactive
[7]
  Potency: inactive
[8]
  activation: -0.664% and -1.74%

## Cc1ccc2ccccc2c1
[6]
  Potency: inactive
[9]
  activation: 23%
[10]
  Potency: inactive

## CCCSC(=O)Cl
[11]
  Potency: inactive
[7]
  Potency: inactive
[12]
  Potency: inactive
[8]
  activation: -0.385%

## CC(Cl)Cl
[6]
  Potency: inactive
[8]
  activation: -0.961%

## O=C(Cl)/C=C/C(=O)Cl
[6]
  Potency: inactive
[7]
  Potency: inactive
[9]
  activation: 8.8%
[10]
  Potency: inactive
[8]
  activation: -0.935%

## Cc1cccc([N+](=O)[O-])c1
[7]
  Potency: inactive

## c1ccc2c(c1)CCCC2
[6]
  Potency: inactive
[9]
  activation: -2.87%
[10]
  Potency: inactive
[8]
  activation: 2.13%

## S=C=Nc1cccc2ccccc12
[5]
  Potency: inactive
[11]
  Potency: inactive
[9]
  activation: -5.44%
[10]
  Potency: inactive
[12]
  Potency: inactive
[8]
  Potency: 50.1 µM (active)

## C#CCN(C)[C@@H](C)Cc1ccccc1
[2]
  outcome: inactive
[13]
  Potency: 25.1 µM (active) and 10 µM (active)
[3]
  Potency: > 46 µM and > 20.6 µM
[4]
  Potency: inactive

## O=C(Oc1ccccc1)N1CCC[C@@]2(CCN(Cc3cc(C(F)(F)F)cc(C(F)(F)F)c3)C2)C1
[1]
  Potency: > 11.4 µM
[3]
  Potency: > 46 µM
[4]
  Potency: inactive

## O=NN(c1ccccc1)c1ccccc1
[6]
  Potency: inactive
[12]
  Potency: inactive

## CCCCCCCC(=O)Cl
[11]
  Potency: inactive
[12]
  Potency: inactive
[8]
  activation: -0.601%

## O=C(Oc1ccccc1)N1CCC[C@@]2(CCN(C(c3ccccc3)c3ccccc3)C2)C1
[1]
  Potency: > 11.4 µM
[2]
  outcome: inactive
[13]
  Potency: 25.1 µM (active)
[3]
  Potency: > 46 µM
[4]
  Potency: inactive
[5]
  Potency: inactive

## O=C(Oc1ccccc1)N1CCC2(CCCN(Cc3nccs3)C2)CC1
[1]
  Potency: > 11.4 µM
[2]
  outcome: inactive
[13]
  Potency: inactive
[3]
  Potency: > 46 µM
[4]
  Potency: inactive
[5]
  Potency: inactive

## O=[N+]([O-])c1cccc2ccccc12
[11]
  Potency: inactive
[6]
  Potency: inactive

## C=CCOC(=O)c1ccccc1N
[7]
  Potency: inactive
[10]
  Potency: inactive
[12]
  Potency: inactive

## OCC(Br)CBr (centres undefined)
[11]
  Potency: inactive
[6]
  Potency: inactive
[7]
  Potency: inactive
[8]
  activation: -1.14%

## Brc1ccc(Oc2cc(Br)c(Br)cc2Br)c(Br)c1
[11]
  Potency: inactive
[7]
  Potency: inactive

## C=C(C)C#N
[8]
  activation: -0.895% and 0.596%

## O=C(c1ccco1)N1CCC2(CC1)CN(Cc1ccncc1)C2
[1]
  Potency: > 11.4 µM
[2]
  outcome: inactive
[3]
  Potency: > 46 µM
[4]
  Potency: inactive

## Cc1cccc(C#N)c1
[6]
  Potency: inactive

## C=CC1CC=CCC1 (centres undefined)
[11]
  Potency: inactive
[7]
  Potency: inactive
[8]
  activation: 0.186% and 0.879%

## CCOP(=S)(OCC)Oc1ccc([N+](=O)[O-])cc1
[5]
  Potency: inactive
[6]
  Potency: inactive
[7]
  Potency: inactive
[8]
  activation: 8.97%

## CC(C)(OO)c1ccccc1
[7]
  Potency: inactive

## Oc1ccc(Cl)cc1Cl
[11]
  Potency: inactive
[6]
  Potency: inactive
[8]
  activation: 0.13% and 0.875%

## CC(C)CN1CC[C@@]2(CCCN(C(=O)Oc3ccccc3)C2)C1
[1]
  Potency: > 11.4 µM
[2]
  outcome: inactive
[13]
  Potency: 15.8 µM (active)
[3]
  Potency: > 46 µM
[4]
  Potency: inactive
[5]
  Potency: inactive

## C=CC(=C)C
[11]
  Potency: inactive
[7]
  Potency: inactive
[8]
  activation: -0.578%

## C/C=C1\C[N@@+]2(C)CC[C@@]34C(=C(C=O)[C@H]1C[C@H]32)Nc1ccccc14
[2]
  outcome: inactive
[13]
  Potency: inactive
[3]
  Potency: > 20.6 µM
[4]
  Potency: inactive
[5]
  Potency: inactive

## C[C@@]12CC[C@H]3[C@@H](CC[C@@H]4C[C@H]5S[C@H]5C[C@]43C)[C@H]1CC[C@H]2O
[2]
  outcome: inactive
[13]
  Potency: 0.0251 µM (active)
[3]
  Potency: > 20.6 µM
[4]
  Potency: inactive
[5]
  Potency: inactive

Reference: PubChem BioAssay (NCATS)
